Among the data in PubChem BioAssay (EPA / NIEHS) are outcome and AC50 values, retold here.

Test [1] concerns the target Paired box protein Pax-6 (Homo sapiens) (UniProt P26367). Nature of the test: ATG_Pax6_CIS: Attagene CIS-FACTORIAL HepG2 Assay for human Paired Box 6 (PAX6) (AID 2282956). Particulars: HepG2 CIS-FACTORIAL PAX6 reporter transcription, RNA readout; actives raise or lower the signal. The procedure, abridged: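 HepG2 cells transiently transfected with multiplexed cis-promoter reporter units (endogenous TF activity) were dosed for 24 h. Reporter mRNA was quantified by RT-PCR, 6-FAM labeling, HpaI digestion and capillary electrophoresis; bidirectional fitting versus DMSO baseline.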

Test [2] can be described thus: ATG_PXRE_CIS: Attagene CIS-FACTORIAL HepG2 Assay for human Pregnane X Receptor Element (PXRE) (AID 2282957). The settings on record: HepG2 Attagene CIS-FACTORIAL PXRE reporter, mRNA; actives raise or lower the signal. The essentials:
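Cells: HepG2, transiently transfected reporter units under cis promoter control. Exposure: 24 h. Detection: reporter mRNA via RT-PCR/CE fluorescence; bidirectional fitting, DMSO-referenced.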

The nature of test [3]: ATG_PPRE_CIS: Attagene CIS-FACTORIAL HepG2 Assay for human Peroxisome Proliferator-activated Response Element (PPRE) (AID 2282958). The settings on record: HepG2 PPRE cis-element reporter, Attagene transcription factor profiling; actives raise or lower the signal. The essentials: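 Transcript-level reporter induction in transfected HepG2 cells after 24 h chemical exposure, quantified by fluorescence from RT-PCR products separated by capillary electrophoresis.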

Test [4] is described as follows: ATG_RORE_CIS: Attagene CIS-FACTORIAL HepG2 Assay for human RAR-related Orphan Receptor Element (RORE) (AID 2282959). Particulars: HepG2 Attagene cis-factorial RORE reporter, mRNA; actives raise or lower the signal. The essentials: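 Multiplexed reporter assay measuring mRNA induction from a cis promoter element in transiently transfected HepG2 cells after 24 h treatment. Detection via RT-PCR and capillary electrophoresis fluorescence; DMSO serves as baseline.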

Test [5] can be described thus: ATG_Sox_CIS: Attagene CIS-FACTORIAL HepG2 Assay for human SRY-box transcription factor (SOX) (AID 2282960). The settings on record: HepG2 Attagene cis-factorial SOX reporter, mRNA; actives raise or lower the signal. The procedure, abridged:
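Cells were transfected with reporter constructs under cis-regulatory promoters, then exposed to chemicals for 24 h. Reporter transcripts were quantified by fluorescence after RT-PCR and capillary electrophoresis; activity was fitted in both directions against DMSO.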

Test [6] deals with Transcription factor Sp1 (Homo sapiens) (UniProt P08047). Nature of the test: ATG_Sp1_CIS: Attagene CIS-FACTORIAL HepG2 Assay for human Specificity Protein 1 (Sp1) (AID 2282961). The settings on record: HepG2 Sp1 cis-reporter transcription, actives raise or lower the signal. The essentials: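 Measures mRNA induction of an Sp1-linked reporter in HepG2 cells 24 h post-dosing. Multiplexed reporters read by RT-PCR and capillary electrophoresis; DMSO serves as negative control and baseline.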
Transcription factor Sp1 (Homo sapiens), sequence (P08047 whole entry, looked up): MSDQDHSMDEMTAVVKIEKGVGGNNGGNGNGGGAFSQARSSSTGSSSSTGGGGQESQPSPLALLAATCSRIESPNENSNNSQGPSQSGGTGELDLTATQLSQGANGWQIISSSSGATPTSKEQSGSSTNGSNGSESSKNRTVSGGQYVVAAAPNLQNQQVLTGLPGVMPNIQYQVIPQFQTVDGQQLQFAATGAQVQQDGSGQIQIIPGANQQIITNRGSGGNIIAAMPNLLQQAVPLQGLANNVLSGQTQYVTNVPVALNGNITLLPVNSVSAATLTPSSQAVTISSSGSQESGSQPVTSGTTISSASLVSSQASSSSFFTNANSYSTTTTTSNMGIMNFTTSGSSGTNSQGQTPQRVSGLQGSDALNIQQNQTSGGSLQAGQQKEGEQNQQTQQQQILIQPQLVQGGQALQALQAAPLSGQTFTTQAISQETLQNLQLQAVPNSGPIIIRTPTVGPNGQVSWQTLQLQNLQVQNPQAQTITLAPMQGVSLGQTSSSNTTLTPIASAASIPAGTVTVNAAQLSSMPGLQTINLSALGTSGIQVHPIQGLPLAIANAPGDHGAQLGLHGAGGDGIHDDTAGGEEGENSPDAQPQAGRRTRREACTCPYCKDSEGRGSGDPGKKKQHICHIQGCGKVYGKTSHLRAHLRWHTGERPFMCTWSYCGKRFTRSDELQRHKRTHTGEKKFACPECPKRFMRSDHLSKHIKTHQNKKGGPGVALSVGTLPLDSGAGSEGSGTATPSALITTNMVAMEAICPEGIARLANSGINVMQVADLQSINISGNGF

Test [7] can be described thus: ATG_SREBP_CIS: Attagene CIS-FACTORIAL HepG2 Assay for human Sterol Regulatory Element Binding (SREBP) (AID 2282962). Particulars: HepG2 Attagene cis-factorial SREBP reporter, mRNA; actives raise or lower the signal. The essentials:
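HepG2 cells transiently transfected with multiplexed cis-element reporter units report endogenous transcription factor activity. After 24 h of chemical exposure, reporter mRNA was quantified by RT-PCR, 6-FAM labelling, HpaI digestion and capillary electrophoresis; bidirectional fits used DMSO as baseline.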

The target in test [8] is Signal transducer and activator of transcription 3 (Homo sapiens) (UniProt P40763). Nature of the test: ATG_STAT3_CIS: Attagene CIS-FACTORIAL HepG2 Assay for human Signal Transducer and Activator of Transcription 3 (STAT3) (AID 2282963). The settings on record: HepG2, Attagene cis-factorial STAT3 reporter transcription; actives raise or lower the signal. The essentials:
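HepG2 cells transiently transfected with cis-element-driven multiple reporter transcription units; after 24 h chemical exposure, reporter mRNA measured by RT-PCR, 6-FAM primer-extension labelling, HpaI digestion and capillary electrophoresis. Bidirectional fitting versus DMSO baseline.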

Test [9] can be described thus: ATG_TA_CIS: Attagene CIS-FACTORIAL HepG2 Assay for human TA Basal Promoter (AID 2282964). The settings on record: HepG2 Attagene CIS-factorial TA basal promoter reporter; actives raise or lower the signal. The procedure, abridged: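 Background-control readout: TA basal promoter reporter mRNA, fitted in both directions relative to DMSO. Measured by RT-PCR and capillary electrophoresis 24 hours after treating HepG2 human liver cells transiently carrying multiplexed cis-regulated reporter constructs.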

The nature of test [10]: ATG_TAL_CIS: Attagene CIS-FACTORIAL HepG2 Assay for human TAL Basal Promoter (AID 2282966).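 Note: background control endpoint measuring basal TAL promoter reporter mRNA not a specific factor.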 The settings on record: HepG2 Attagene cis-factorial TAL promoter reporter; actives raise or lower the signal. The essentials: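 RT-PCR plus capillary electrophoresis quantifies reporter mRNA induction in transiently transfected HepG2 cells after 24 h chemical treatment. DMSO serves as negative control and baseline for bidirectional fitting.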

A short description of test [11]: ATG_TGFb_CIS: Attagene CIS-FACTORIAL HepG2 Assay for human Transforming Growth Factor (TGF) (AID 2282967). The settings on record: HepG2 Attagene CIS TGFb reporter, mRNA transcription; actives raise or lower the signal. The essentials: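 Endogenous TGFB1-linked transcription factor activity read as reporter mRNA via RT-PCR and capillary electrophoresis, 24 h after dosing transiently transfected HepG2 cells. Gain or loss of signal fitted relative to DMSO.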

Test [12] can be described thus: ATG_VDRE_CIS: Attagene CIS-FACTORIAL HepG2 Assay for human Vitamin D Receptor Element (VDRE) (AID 2282968). Particulars: HepG2 VDRE cis-reporter transcription, actives raise or lower the signal. The essentials:
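HepG2 cells transiently transfected with cis-element reporter units, dosed 24 h; reporter mRNA measured by RT-PCR, 6-FAM labeling, HpaI digestion and capillary electrophoresis. Activity fitted bidirectionally against DMSO baseline.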

For test [13], the target named is Estrogen receptor (Homo sapiens) (UniProt P03372). Briefly: ATG_ERa_TRANS: Attagene TRANS-FACTORIAL HepG2 Assay for human Estrogen Receptor alpha (ERa) (AID 2282970; active = hit-call score of the fitted dose curve at least 0.9, where 1 is the maximum). The settings on record: HepG2 Attagene TRANS ERa GAL4 reporter, mRNA. The procedure, abridged:
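Cells: HepG2, transiently transfected. Construct: GAL4-UAS reporter units regulated by exogenous NR-Gal4 chimeras. Time: 24 h. Detection: reporter mRNA by RT-PCR, capillary electrophoresis, fluorescence. Baseline: DMSO, upward fitting.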

Test [14] deals with Steroid hormone receptor ERR1 (Homo sapiens) (UniProt P11474). Briefly: ATG_ERRa_TRANS: Attagene TRANS-FACTORIAL HepG2 Assay for human Estrogen-Related Receptor alpha (ERRa) (AID 2282971; active = hit-call score of the fitted dose curve at least 0.9, where 1 is the maximum). The settings on record: HepG2 Attagene TRANS reporter, ERRa transactivation. The essentials:
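Reporter transcripts from ERRa-Gal4 chimera activity measured in transiently transfected human HepG2 cells 24 hours after dosing, using RT-PCR with 6-FAM primer extension, HpaI digestion and capillary electrophoresis; DMSO is baseline.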

The target in test [15] is X-box-binding protein 1 (Homo sapiens) (UniProt P17861). Nature of the test: ATG_Xbp1_CIS: Attagene CIS-FACTORIAL HepG2 Assay for human X-box Binding Protein 1 (XBP1) (AID 2282972). Particulars: HepG2 XBP1 cis-element reporter, Attagene multiplex; actives raise or lower the signal. The procedure, abridged: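 HepG2 cells transiently transfected with cis-regulated multiple reporter transcription units; endogenous transcription factor activity measured 24 hours after chemical dosing. Reporter mRNA quantified by RT-PCR, 6-FAM primer extension, HpaI digestion and capillary electrophoresis; bidirectional fitting versus DMSO.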
X-box-binding protein 1 (Homo sapiens), sequence (P17861 whole entry, looked up): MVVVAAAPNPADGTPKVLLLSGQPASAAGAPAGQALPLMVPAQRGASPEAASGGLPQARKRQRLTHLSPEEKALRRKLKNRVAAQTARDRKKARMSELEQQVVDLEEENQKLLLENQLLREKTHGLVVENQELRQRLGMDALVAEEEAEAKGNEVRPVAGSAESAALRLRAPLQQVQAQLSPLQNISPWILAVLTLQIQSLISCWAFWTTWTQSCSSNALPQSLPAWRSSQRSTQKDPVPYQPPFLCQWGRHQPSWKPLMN

The target of test [16] is Estrogen-related receptor gamma (Homo sapiens) (UniProt P62508). Nature of the test: ATG_ERRg_TRANS: Attagene TRANS-FACTORIAL HepG2 Assay for human Estrogen-Related Receptor gamma (ERRg) (AID 2282977; active = hit-call score of the fitted dose curve at least 0.9, where 1 is the maximum;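 note: hits increase reporter signal over DMSO so potencies reflect activators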). Particulars: HepG2 Attagene TRANS reporter, ERRg transactivation. The procedure, abridged:
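Transient HepG2 transfectants, 24 h compound exposure, GAL4-UAS reporter mRNA by RT-PCR/6-FAM labelling/capillary electrophoresis; positive direction vs DMSO.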

The nature of test [17]: ATG_M_19_TRANS: Attagene TRANS-FACTORIAL HepG2 Assay for M19 Transcription Factor (Internal Marker) (AID 2282974; active = hit-call score of the fitted dose curve at least 0.9, where 1 is the maximum). The settings on record: HepG2 Attagene TRANS-FACTORIAL M19 internal marker reporter. The procedure, abridged:
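After transfection of HepG2 with GAL4-UAS-driven reporter constructs, cells are dosed for 24 h. Total RNA is reverse-transcribed, reporter sequences PCR-amplified and labelled, then HpaI-digested and sized by capillary electrophoresis.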

The nature of test [18]: ATG_GAL4_TRANS: Attagene TRANS-FACTORIAL HepG2 Assay for GAL4 (Internal Marker) (AID 2282976; active = hit-call score of the fitted dose curve at least 0.9, where 1 is the maximum). The settings on record: HepG2 Attagene TRANS GAL4 internal marker reporter. The procedure, abridged: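 In transfected human HepG2 liver cells dosed 24 h, GAL4 reporter mRNA serves as a baseline marker. Detection by RT-PCR with fluorescent capillary electrophoresis, activity fitted upward relative to DMSO.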

Test [19] is described as follows: ATG_TCF_b_cat_CIS: Attagene CIS-FACTORIAL HepG2 Assay for human T-Cell-Factor with beta-catenin (TCF/b-cat) (AID 2282965). Particulars: HepG2 TCF/beta-catenin cis-reporter transcription, actives raise or lower the signal. The essentials:
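HepG2 cells transiently transfected with multiple cis-promoter-regulated reporter transcription units, so endogenous transcription factor activity is measured. Reporter mRNA read 24 hours after dosing by RT-PCR, fluorescent labelling and capillary electrophoresis; bidirectional fitting against DMSO.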

In test [20] the target is Nuclear receptor subfamily 1 group I member 3 (Homo sapiens) (UniProt Q14994). Briefly: ATG_CAR_TRANS: Attagene TRANS-FACTORIAL HepG2 Assay for human Constitutive Androstane Receptor (CAR) (AID 2282969; active = hit-call score of the fitted dose curve at least 0.9, where 1 is the maximum;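 note: activators raise reporter mRNA above DMSO so AC50 marks induction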). The settings on record: HepG2 Attagene TRANS-FACTORIAL CAR reporter. The essentials:
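HepG2 cells transiently transfected with multiplexed GAL4-UAS reporter units expressing chimeric NR-Gal4 proteins; compound exposure 24 h. Reporter mRNA measured by RT-PCR, 6-FAM labelling, HpaI digestion and capillary electrophoresis; gain-of-signal fitted against DMSO baseline.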

“And” between values parts separate entries of the source, which are not always exact repeats. Equal values may be shown once. Inconclusive results are not listed. More than one record can exist for a structure, and the calls need not agree. The source made the active and inactive calls. Rule for the calls, unless noted: active = hit-call score of the fitted dose curve at least 0.9, where 1 is the maximum; inactive = score below 0.9.

Estrogen-related receptor gamma (Homo sapiens), sequence (P62508 whole entry, looked up, the tested form may be a part): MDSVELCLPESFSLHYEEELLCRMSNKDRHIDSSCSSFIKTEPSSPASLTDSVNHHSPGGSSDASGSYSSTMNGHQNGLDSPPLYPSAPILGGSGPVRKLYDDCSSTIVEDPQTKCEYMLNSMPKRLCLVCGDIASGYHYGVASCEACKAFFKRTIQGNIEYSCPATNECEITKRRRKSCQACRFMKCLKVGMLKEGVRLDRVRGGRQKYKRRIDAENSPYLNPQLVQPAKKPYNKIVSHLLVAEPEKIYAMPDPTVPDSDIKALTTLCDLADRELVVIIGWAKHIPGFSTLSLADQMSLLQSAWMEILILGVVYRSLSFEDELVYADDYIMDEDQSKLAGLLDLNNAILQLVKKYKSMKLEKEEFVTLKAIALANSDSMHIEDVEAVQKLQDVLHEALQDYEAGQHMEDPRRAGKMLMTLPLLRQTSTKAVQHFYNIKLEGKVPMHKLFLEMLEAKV
Estrogen receptor (Homo sapiens), sequence (P03372 whole entry, looked up, the tested form may be a part): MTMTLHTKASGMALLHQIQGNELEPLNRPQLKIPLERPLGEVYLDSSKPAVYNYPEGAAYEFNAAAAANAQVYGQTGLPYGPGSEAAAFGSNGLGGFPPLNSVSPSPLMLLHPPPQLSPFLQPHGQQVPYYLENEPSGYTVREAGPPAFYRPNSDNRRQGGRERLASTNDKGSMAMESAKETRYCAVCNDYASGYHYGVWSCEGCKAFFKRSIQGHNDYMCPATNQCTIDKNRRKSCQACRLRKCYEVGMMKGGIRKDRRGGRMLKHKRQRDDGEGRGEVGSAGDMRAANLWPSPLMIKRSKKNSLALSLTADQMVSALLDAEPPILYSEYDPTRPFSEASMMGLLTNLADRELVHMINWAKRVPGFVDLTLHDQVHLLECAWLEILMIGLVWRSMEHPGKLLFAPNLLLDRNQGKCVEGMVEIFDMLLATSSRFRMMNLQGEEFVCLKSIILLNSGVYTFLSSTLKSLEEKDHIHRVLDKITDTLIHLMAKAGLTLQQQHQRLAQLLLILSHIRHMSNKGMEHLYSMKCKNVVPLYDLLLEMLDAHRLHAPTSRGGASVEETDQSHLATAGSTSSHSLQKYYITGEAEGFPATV
Paired box protein Pax-6 (Homo sapiens), sequence (P26367 whole entry, looked up): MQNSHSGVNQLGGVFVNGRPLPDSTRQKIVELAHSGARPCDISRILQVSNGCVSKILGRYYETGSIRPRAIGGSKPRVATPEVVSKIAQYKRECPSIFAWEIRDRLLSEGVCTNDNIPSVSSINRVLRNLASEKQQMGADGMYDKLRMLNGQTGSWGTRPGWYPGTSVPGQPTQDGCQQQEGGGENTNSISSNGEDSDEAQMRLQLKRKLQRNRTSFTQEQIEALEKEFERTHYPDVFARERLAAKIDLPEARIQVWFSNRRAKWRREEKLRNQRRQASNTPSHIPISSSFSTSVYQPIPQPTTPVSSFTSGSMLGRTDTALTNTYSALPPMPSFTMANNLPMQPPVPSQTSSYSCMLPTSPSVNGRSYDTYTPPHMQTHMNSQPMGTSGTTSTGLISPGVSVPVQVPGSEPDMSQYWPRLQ
Steroid hormone receptor ERR1 (Homo sapiens), sequence (P11474 whole entry, looked up, the tested form may be a part): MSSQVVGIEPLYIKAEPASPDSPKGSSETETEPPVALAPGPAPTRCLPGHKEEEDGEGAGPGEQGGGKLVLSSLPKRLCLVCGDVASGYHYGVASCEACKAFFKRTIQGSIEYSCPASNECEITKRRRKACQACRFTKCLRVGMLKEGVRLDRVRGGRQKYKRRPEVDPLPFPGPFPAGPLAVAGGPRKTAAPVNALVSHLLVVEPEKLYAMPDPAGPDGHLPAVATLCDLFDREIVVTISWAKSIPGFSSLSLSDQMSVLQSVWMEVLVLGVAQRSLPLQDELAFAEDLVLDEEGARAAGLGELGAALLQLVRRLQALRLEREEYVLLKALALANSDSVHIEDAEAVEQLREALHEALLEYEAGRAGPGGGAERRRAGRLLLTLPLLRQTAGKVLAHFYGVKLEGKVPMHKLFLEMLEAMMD
Signal transducer and activator of transcription 3 (Homo sapiens), sequence (P40763 whole entry, looked up): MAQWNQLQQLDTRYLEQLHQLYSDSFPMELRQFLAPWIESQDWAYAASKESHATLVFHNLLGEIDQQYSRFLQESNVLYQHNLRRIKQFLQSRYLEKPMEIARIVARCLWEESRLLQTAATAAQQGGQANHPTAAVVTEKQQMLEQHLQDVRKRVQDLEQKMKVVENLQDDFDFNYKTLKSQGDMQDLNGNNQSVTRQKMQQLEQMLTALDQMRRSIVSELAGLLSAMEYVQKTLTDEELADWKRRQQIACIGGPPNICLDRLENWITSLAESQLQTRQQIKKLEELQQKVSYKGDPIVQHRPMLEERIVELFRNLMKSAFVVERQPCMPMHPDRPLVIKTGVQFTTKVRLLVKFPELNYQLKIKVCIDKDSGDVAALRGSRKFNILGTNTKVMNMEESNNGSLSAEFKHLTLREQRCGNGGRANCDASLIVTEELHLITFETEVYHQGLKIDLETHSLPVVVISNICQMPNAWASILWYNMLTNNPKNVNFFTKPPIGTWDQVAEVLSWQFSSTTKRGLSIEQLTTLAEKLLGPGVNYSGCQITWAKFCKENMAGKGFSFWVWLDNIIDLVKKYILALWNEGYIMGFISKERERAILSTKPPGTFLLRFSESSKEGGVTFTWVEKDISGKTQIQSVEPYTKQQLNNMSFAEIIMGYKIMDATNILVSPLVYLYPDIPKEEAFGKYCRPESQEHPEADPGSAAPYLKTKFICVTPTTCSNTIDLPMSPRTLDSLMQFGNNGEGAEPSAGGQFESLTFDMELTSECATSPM
Nuclear receptor subfamily 1 group I member 3 (Homo sapiens), sequence (Q14994 whole entry, looked up, the tested form may be a part): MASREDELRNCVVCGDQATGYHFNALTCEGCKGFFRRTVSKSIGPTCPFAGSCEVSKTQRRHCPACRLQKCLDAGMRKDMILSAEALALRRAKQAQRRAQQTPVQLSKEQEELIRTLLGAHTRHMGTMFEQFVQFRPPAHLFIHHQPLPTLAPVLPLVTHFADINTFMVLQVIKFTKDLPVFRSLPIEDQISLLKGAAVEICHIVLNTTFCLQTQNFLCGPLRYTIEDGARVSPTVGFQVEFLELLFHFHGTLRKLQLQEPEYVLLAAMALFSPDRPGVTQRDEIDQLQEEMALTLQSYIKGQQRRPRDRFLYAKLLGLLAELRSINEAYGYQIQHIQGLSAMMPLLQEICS

Usually AC50 stands for the concentration at which the activity in the assay is half-maximal. `c1ccc2ccccc2c1`: the compound was classed as inactive in test [1], in test [2], in [3], in [4], in test [5] and in test [6]. For the same compound, the call in [7], in test [8], in [9], in [10], in [11] and in test [12] was inactive. The call in test [13], in [14], in test [15] and in [16] was inactive. The AC50 in test [13] was 59 µM (active).

`Cc1ccc2oc(CN(Cc3ccccc3)C(=O)Nc3c(F)cc(F)cc3F)c(-c3ccc(Cl)cc3)c2c1`: the outcome in test [1], in test [4], in test [5], in test [6], in [7] and in test [8] was inactive. The result in [9], in test [10], in test [11], in test [12], in test [14] and in test [17] was inactive. For the same compound, the AC50 in [2] is 630 nM (active).

With `CCCCCCCCCCCO`, the outcome in test [1], in test [2], in [3], in [4], in test [5] and in test [6] was inactive. Further, the result in test [7], in test [8], in [9], in test [10], in test [11] and in test [12] was inactive. Moreover, the result in [13], in [15] and in test [18] was inactive. In test [17], the half-maximal activity concentration (AC50) was 158 µM (active).

In the case of `CN(C[C@@H](CC[N+]12CCC(C3CCCCC3)(CC1)CC2)c1ccc(Cl)c(Cl)c1)C(=O)c1cc(C(F)(F)F)cc(C(F)(F)F)c1`, the result in test [1], in [2], in [4], in [5], in test [6] and in test [7] was inactive. Moreover, the result in test [8], in [9], in test [19], in [10], in test [11] and in test [12] was inactive. The outcome in [20], in test [13] and in [16] was inactive.

Regarding `CC1(C)NC(=O)N(c2ccc([N+](=O)[O-])c(C(F)(F)F)c2)C1=O`, the compound was classed as inactive in [1], in test [4], in test [5], in test [6], in test [7] and in [8]. Moreover, the result in [9], in [10], in test [11], in [12], in test [14] and in [15] was inactive. The compound was classed as inactive in [17], in test [18] and in test [16]. Further, the concentration at half-maximal activity (AC50) in test [2] is 27.5 µM (active) and 6.9 µM (active) and 27.3 µM (active).
